Columns and labels:
[1] = target: Tyrosine-protein kinase Fer (Homo sapiens) (UniProt P16591); details: at 1 µM
[2] = target: Tyrosine-protein kinase Fes/Fps (Homo sapiens) (UniProt P07332); details: at 0.1 µM
[3] = target: Tyrosine-protein kinase Fes/Fps (Homo sapiens) (UniProt P07332); details: at 1 µM
[4] = target: Fibroblast growth factor receptor 1 (Homo sapiens) (UniProt P11362); details: at 0.1 µM
[5] = target: Fibroblast growth factor receptor 1 (Homo sapiens) (UniProt P11362); details: at 1 µM
[6] = target: Fibroblast growth factor receptor 2 (Homo sapiens) (UniProt P21802); details: at 0.1 µM
Sequence of Fibroblast growth factor receptor 2 (Homo sapiens) (P21802 22-821 limits assumed): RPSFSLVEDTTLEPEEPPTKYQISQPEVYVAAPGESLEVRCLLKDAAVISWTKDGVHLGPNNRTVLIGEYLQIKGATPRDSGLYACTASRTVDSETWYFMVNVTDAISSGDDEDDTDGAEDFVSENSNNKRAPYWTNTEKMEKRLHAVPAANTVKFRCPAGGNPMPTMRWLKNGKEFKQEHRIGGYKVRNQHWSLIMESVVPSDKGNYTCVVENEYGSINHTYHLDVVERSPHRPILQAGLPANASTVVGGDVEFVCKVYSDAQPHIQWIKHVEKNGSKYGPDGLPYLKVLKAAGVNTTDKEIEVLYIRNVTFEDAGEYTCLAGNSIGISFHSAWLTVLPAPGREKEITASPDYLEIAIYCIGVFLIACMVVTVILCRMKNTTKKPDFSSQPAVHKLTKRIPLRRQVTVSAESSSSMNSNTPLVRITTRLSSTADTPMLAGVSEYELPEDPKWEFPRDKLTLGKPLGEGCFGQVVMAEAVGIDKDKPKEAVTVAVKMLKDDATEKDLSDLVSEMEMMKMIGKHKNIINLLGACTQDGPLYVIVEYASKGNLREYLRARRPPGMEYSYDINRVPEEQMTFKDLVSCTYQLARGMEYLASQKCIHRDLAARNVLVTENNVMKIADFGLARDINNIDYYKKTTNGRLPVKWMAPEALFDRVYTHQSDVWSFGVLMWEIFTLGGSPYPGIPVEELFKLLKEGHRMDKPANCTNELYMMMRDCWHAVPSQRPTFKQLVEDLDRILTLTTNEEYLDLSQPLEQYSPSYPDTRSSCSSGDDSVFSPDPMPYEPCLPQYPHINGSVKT

[7] = target: Fibroblast growth factor receptor 2 (Homo sapiens) (UniProt P21802); details: at 1 µM
[8] = target: Fibroblast growth factor receptor 3 (Homo sapiens) (UniProt P22607); details: at 0.1 µM
[9] = target: Fibroblast growth factor receptor 3 (Homo sapiens) (UniProt P22607); details: at 1 µM
[10] = target: Fibroblast growth factor receptor 4 (Homo sapiens) (UniProt P22455); details: at 0.1 µM
[11] = target: Fibroblast growth factor receptor 4 (Homo sapiens) (UniProt P22455); details: at 1 µM
[12] = target: Tyrosine-protein kinase Fgr (Homo sapiens) (UniProt P09769); details: at 0.1 µM
Sequence of Tyrosine-protein kinase Fgr (Homo sapiens) (P09769 2-529 limits assumed): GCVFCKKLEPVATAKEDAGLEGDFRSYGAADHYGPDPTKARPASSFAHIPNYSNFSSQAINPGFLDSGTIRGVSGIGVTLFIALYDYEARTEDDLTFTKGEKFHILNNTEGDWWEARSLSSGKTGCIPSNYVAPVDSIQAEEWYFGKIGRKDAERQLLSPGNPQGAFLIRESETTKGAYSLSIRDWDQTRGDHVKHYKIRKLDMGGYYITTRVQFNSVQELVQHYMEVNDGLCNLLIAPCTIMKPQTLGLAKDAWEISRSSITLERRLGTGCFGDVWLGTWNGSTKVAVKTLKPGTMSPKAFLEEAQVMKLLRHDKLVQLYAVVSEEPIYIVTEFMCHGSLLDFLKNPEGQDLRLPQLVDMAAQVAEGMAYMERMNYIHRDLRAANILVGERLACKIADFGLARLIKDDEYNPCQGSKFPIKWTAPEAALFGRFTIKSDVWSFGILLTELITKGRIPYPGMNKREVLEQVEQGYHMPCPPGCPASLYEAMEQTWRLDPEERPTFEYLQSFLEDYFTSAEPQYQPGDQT

[13] = target: Tyrosine-protein kinase Fgr (Homo sapiens) (UniProt P09769); details: at 1 µM
[14] = target: Vascular endothelial growth factor receptor 1 (Homo sapiens) (UniProt P17948); details: at 0.1 µM
[15] = target: Vascular endothelial growth factor receptor 1 (Homo sapiens) (UniProt P17948); details: at 1 µM
[16] = target: Receptor-type tyrosine-protein kinase FLT3 (Homo sapiens) (UniProt P36888); details: at 0.1 µM
[17] = target: Receptor-type tyrosine-protein kinase FLT3 (Homo sapiens) (UniProt P36888); details: at 1 µM
[18] = system: T1, Receptor-type tyrosine-protein kinase FLT3 (Homo sapiens), P36888 [D835Y]; details: at 0.1 µM
T1 sequence (whole entry): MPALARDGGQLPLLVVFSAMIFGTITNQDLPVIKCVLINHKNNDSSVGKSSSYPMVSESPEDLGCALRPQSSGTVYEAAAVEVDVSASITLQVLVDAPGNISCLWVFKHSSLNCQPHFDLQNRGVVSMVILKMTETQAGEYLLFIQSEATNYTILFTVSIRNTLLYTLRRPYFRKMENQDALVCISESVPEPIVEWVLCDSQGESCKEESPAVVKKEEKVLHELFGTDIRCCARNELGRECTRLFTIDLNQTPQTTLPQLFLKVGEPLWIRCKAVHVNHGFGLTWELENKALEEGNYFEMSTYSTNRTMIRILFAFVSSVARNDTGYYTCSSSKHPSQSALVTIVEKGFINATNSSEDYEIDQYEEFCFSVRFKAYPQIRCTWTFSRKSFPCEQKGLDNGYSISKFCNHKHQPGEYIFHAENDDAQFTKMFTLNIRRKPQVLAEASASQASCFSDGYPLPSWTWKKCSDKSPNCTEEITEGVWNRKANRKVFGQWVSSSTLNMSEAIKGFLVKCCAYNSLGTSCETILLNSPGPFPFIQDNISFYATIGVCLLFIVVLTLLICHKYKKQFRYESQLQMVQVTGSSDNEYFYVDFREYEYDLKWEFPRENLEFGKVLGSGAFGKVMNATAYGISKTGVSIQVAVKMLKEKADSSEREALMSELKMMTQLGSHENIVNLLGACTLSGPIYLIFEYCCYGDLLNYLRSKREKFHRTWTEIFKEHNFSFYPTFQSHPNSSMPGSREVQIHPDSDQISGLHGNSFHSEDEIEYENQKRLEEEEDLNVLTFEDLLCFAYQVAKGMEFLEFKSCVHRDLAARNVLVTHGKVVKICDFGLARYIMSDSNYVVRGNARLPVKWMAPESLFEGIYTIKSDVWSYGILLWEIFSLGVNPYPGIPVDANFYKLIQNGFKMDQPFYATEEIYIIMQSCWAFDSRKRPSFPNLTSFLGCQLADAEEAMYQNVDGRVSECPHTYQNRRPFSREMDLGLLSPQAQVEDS

[19] = target: Non-receptor tyrosine-protein kinase TYK2 (Homo sapiens) (UniProt P29597); details: at 1 µM;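 further: values are mean percent inhibition of TYK2 kinase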
Sequence of Non-receptor tyrosine-protein kinase TYK2 (Homo sapiens) (P29597 whole entry): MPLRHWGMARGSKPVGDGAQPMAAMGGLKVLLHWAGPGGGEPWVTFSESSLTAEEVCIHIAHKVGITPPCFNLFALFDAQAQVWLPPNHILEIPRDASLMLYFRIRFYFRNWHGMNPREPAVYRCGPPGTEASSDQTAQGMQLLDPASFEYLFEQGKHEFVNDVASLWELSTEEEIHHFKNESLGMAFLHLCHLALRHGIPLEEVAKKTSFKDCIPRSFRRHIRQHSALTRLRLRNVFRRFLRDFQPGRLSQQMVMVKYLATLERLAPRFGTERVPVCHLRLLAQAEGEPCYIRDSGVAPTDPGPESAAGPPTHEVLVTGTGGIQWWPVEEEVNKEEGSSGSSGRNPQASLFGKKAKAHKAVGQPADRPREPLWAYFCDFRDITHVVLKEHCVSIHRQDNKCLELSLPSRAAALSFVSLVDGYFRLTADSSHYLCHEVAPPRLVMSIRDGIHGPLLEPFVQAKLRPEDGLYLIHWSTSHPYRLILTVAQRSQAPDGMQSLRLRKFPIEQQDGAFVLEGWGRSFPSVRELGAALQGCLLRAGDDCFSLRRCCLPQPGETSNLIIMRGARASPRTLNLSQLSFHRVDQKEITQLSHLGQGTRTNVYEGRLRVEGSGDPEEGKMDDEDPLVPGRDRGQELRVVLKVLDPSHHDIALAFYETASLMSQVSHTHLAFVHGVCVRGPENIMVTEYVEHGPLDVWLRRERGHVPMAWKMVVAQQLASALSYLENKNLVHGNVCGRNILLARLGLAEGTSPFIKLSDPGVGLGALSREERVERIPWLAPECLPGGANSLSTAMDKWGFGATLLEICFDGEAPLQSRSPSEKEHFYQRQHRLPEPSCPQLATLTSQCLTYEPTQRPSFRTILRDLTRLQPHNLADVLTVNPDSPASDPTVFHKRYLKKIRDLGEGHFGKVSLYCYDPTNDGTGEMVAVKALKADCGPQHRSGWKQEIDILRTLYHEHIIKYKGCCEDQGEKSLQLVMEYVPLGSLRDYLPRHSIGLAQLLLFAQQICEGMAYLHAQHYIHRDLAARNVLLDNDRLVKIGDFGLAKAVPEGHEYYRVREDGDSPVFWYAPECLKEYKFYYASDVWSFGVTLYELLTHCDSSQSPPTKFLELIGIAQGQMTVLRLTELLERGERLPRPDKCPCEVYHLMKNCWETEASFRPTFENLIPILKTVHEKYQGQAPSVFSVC

[20] = target: T2, Tyrosine-protein kinase receptor TYRO3 (Homo sapiens) (UniProt Q06418); details: at 0.1 µM;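 further: reported percentages are averaged inhibition values of TYRO3 kinase activity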
T2 sequence (whole entry): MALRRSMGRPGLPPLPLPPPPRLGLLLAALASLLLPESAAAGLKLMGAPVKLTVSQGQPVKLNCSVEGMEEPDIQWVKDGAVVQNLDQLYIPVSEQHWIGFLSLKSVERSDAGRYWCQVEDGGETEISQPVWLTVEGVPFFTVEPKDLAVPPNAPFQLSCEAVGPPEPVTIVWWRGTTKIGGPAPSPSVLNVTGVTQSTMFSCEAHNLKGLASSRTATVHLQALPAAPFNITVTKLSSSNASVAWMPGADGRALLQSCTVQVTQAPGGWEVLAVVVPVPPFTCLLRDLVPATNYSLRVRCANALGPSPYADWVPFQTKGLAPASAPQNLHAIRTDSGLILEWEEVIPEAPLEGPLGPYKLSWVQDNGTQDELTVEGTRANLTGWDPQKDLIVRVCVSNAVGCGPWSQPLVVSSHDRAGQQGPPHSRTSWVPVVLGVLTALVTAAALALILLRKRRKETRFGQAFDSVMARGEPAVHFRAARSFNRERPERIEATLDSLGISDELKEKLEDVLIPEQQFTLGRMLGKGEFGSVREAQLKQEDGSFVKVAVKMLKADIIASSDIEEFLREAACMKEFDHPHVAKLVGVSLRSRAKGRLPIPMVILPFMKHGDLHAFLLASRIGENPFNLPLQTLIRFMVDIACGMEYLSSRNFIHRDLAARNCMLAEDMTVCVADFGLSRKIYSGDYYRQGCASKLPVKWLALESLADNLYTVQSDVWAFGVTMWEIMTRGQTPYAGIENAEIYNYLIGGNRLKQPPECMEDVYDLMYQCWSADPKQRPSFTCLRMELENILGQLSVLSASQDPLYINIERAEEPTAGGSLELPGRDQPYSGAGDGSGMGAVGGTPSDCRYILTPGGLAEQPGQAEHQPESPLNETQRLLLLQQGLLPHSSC

Sequence of Fibroblast growth factor receptor 1 (Homo sapiens) (P11362 22-822 limits assumed): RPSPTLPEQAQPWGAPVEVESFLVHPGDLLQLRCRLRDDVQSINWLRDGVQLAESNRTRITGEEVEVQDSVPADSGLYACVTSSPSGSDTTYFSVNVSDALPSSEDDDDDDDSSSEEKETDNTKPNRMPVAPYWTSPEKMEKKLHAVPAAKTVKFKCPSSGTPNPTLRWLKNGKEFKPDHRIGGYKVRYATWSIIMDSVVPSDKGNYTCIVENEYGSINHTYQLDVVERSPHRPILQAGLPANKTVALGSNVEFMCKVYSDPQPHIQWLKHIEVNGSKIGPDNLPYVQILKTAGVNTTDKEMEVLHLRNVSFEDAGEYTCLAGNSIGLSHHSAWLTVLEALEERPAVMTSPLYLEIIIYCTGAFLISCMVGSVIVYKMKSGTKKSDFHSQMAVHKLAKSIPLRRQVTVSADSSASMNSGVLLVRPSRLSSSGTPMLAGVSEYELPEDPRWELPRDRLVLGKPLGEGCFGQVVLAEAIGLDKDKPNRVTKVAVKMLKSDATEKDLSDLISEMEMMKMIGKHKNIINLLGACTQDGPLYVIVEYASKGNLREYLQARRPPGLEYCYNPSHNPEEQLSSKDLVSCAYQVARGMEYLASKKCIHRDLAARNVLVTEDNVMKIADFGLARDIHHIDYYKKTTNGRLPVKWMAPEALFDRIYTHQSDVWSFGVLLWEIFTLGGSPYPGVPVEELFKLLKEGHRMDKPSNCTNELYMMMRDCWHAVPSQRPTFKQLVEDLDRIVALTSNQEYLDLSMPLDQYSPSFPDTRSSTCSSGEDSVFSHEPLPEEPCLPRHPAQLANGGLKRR
Sequence of Tyrosine-protein kinase Fes/Fps (Homo sapiens) (P07332 whole entry): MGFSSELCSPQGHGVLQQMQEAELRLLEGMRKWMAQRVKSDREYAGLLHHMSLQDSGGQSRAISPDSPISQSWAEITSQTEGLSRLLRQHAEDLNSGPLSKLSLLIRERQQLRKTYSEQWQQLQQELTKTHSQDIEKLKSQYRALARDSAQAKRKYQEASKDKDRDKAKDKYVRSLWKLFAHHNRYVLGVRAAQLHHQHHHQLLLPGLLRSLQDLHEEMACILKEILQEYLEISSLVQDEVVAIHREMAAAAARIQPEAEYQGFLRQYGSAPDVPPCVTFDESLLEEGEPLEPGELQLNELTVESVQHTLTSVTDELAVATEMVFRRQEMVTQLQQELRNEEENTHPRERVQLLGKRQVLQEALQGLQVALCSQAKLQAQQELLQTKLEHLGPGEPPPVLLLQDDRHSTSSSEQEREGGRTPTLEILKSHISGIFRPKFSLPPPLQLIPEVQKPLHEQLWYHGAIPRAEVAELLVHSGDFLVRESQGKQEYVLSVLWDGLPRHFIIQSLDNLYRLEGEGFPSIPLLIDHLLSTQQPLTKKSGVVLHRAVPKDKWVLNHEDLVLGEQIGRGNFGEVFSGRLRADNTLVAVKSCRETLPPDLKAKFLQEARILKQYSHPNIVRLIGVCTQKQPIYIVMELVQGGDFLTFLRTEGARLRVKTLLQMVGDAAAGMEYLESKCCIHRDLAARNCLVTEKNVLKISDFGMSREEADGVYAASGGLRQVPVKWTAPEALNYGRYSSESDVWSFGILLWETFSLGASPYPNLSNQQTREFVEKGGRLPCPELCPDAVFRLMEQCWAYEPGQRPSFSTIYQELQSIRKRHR
Sequence of Tyrosine-protein kinase Fer (Homo sapiens) (P16591 whole entry, looked up): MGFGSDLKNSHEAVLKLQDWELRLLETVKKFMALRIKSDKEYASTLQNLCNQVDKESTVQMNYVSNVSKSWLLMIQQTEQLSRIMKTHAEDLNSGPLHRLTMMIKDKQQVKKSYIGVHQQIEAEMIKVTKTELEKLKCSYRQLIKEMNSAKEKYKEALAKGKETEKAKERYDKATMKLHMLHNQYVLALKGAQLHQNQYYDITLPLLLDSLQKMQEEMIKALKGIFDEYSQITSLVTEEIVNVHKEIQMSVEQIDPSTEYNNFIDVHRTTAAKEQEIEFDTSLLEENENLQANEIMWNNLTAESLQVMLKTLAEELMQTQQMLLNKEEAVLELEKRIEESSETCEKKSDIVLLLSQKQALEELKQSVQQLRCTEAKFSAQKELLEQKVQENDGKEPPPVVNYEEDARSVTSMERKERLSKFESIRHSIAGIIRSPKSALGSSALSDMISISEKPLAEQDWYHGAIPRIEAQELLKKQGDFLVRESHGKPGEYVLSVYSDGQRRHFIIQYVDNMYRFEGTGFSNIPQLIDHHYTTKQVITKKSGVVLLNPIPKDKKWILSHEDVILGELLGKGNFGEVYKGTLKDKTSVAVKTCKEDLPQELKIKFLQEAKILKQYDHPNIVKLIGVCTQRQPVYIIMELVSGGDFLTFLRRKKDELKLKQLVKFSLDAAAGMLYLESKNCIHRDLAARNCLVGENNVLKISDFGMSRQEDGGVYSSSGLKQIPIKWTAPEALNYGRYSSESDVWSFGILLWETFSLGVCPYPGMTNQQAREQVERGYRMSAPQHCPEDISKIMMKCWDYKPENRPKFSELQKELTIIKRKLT

SMILES | inhibition [1] [%] | inhibition [2] [%] | inhibition [3] [%] | inhibition [4] [%] | inhibition [5] [%] | inhibition [6] [%] | inhibition [7] [%] | inhibition [8] [%] | inhibition [9] [%] | inhibition [10] [%] | inhibition [11] [%] | inhibition [12] [%] | inhibition [13] [%] | inhibition [14] [%] | inhibition [15] [%] | inhibition [16] [%] | inhibition [17] [%] | inhibition [18] [%] | inhibition [19] [%] | inhibition [20] [%]
N#Cc1c(NC(=O)c2cccc3ccccc23)sc2c1CCCC2 | 1.93 | 2.2 | 2.36 | 0.22 | 2.06 | 1.68 | 4.84 | 5.84 | 4.55 | -2.84 | -0.35 | 1.53 | 5.24 | -0.49 | 0.41 | 2.28 | 2.23 | 3.1 | -3.92 | 2.98
O=C1Nc2ccc(C(=O)c3ccco3)cc2C1=Cc1cc(Cl)c(O)c(Cl)c1 | 11.5 | 1.95 | 2.89 | 3.35 | 8.23 | 6.09 | 25.8 | 9.26 | 19.1 | 2.69 | 7.04 | 2.46 | 11.6 | 1.07 | 4.42 | 1.69 | 12.7 | 4.82 | 26.4 | 1.96
COc1cc2ncn(-c3cc(OCc4ccccc4C(F)(F)F)c(C(N)=O)s3)c2cc1OC | 10.5 | 2.56 | 1.4 | -0.93 | 13 | 2.62 | 20.9 | 6.21 | 18.2 | -3.31 | -1.16 | 4.79 | 14.6 | 1.92 | 9.39 | 0.06 | 9.95 | 9.27 | -6.76 | 3.15
O=C1NC(=O)C(c2ccccc2Cl)=C1Nc1cccc(O)c1 | 2.82 | 1.81 | 2.5 | 4.34 | 7.05 | 3.39 | -3.75 | 2.9 | 2.97 | 1.92 | 0.13 | 1.27 | 2.07 | 0.36 | 0.77 | 2.15 | 2.8 | 3.17 | -2.87 | 1.29
Cc1cccc(-c2n[nH]cc2-c2ccc3ncccc3n2)n1 | 0.01 | 0.45 | -0.18 | -0.21 | 8.38 | 0.62 | 5.35 | 1.61 | 4.89 | 3.49 | 1.18 | 2.06 | 4.41 | 3.33 | 29.2 | -1.33 | -0.33 | -5.04 | 0.67 | 0.27
COc1ccc(-c2ccncc2)cc1C(N)=O | 3.22 | 2.97 | 3.83 | 4.37 | 8.58 | 7.42 | 8.69 | 7.66 | 7.43 | 2.74 | 1.48 | 3.69 | 4.6 | 2.23 | 2.25 | 5.04 | 2.52 | 4.29 | -3.25 | 1.12
CS(=O)(=O)CCNCc1ccc(-c2ccc3ncnc(Nc4ccc(OCc5cccc(F)c5)c(C(F)(F)F)c4)c3c2)o1 | 1.93 | 2.48 | 2.85 | -1.13 | 2.33 | 3.18 | 4.51 | 4.79 | 3.38 |  | -0.05 | 3.99 | 2.16 | -0.83 | -0.68 | 1 | 1.21 | -2.74 | -3.56 | 3.52
Fc1cccc(COc2ccc(Nc3ncnc4cc(-c5ccc[nH]5)sc34)cc2Cl)c1 | 2.81 | 1.96 | 1.5 | -1.92 | 4.48 | -1.83 | 0.05 | -1 |  |  | -3.31 | 3.74 | 11 | -0.98 | 1.18 | -0.44 | 2.33 | 2.49 | 0.5 | 2.87
CCn1c(-c2nonc2N)nc2c(N3CCCC3)nccc21 | 2.34 | -2.72 | -3.78 | -3.71 | -1.9 | -4 | -1.03 | 0.34 | -0.31 | 3.05 | -0.48 | -0.82 | -0.02 | -0.79 | -0.61 | -0.78 | -2 | -4.93 | 4.26 | -1.31
Nc1ncnc2occ(-c3ccc(NC(=O)Nc4cc(C(F)(F)F)cc(C(F)(F)F)c4)cc3)c12 | 22 | 1.31 | 4.84 | 9.08 | 43.7 | 23.3 | 68.8 | 10.8 | 52.8 | 3.02 | 9.49 | 1.01 | 15.9 | 23.4 | 73.9 | 19 | 78.3 | 12.8 | -5.22 | 2.97
COc1cc(C)c(NC(=O)CN(C)C)cc1Nc1nc(Nc2cccc(F)c2C(N)=O)c2cc[nH]c2n1 | 86.8 | 76.1 | 89 | 0.49 | 1.43 | 0.12 | 4.39 | 2.37 | 1.03 | -1.04 | 1.48 | 0.83 | 2.7 | 2.27 | 0.42 | 1.69 | 4.08 | -5.02 | -1.61 | 2.82
COc1cc2ncn(-c3cc(O[C@H](C)c4ccccc4Cl)c(C(N)=O)s3)c2cc1OC | 16.7 | 3.81 | 5.11 | 4.42 | 29.4 | 12.3 | 44.9 | 9.47 |  | 3.73 | 8.7 | 8.54 | 17.3 | 4.8 | 26.2 | 6.07 | 24.8 | 5.85 | -0.12 | 7.57
CCn1c(-c2nonc2N)nc2cnc(Oc3cccc(NC(=O)c4ccc(OCCN5CCOCC5)cc4)c3)cc21 | 2.2 | 2.8 | 2.83 | 1.76 | 5.99 | 4.83 | 3.45 | 3.36 | 1.9 | -4.45 | 2.48 | 4.08 | 5.54 | 0.64 | 2.14 | 0.9 | 3.19 | -3.34 | -1.28 | 3.27
COc1ccc2cc(-c3c(-c4ccncc4)nc(-c4ccc([S+](C)[O-])cc4)n3C)ccc2c1 (stereo unspecified) | 3.19 | 2.73 | 3 | 0.66 | 17 | 3.38 | 5.85 | 4.62 | 5.2 | 0.03 | 1.73 | 1.14 | 6.14 | -2.5 | -1.05 | 1.98 | 1.93 | -0.4 | -4.84 | 0.64

Source: ChEMBL document CHEMBL1961873, “Compounds: GSK PKIS; Assays: Nanosyn kinase panel” (2012)
